Compound activity from PubChem.
An excerpt weighted towards active compounds, which were near 3.4% of everything screened.
FBW7 activator: activators of human E3 ligase FBW7; Q969H0; AlphaScreen FBW7–phospho-cyclin E peptide binding, activator screen; normalized activity (activation), % at 26.1 µM; 650,000 compounds, 0.13% hits; AID 1259310; in the data active = normalized activity above about 1.9%;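 note: purified mutant Fbw7 with reduced substrate affinity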
Target sequence (Q969H0 whole entry, looked up): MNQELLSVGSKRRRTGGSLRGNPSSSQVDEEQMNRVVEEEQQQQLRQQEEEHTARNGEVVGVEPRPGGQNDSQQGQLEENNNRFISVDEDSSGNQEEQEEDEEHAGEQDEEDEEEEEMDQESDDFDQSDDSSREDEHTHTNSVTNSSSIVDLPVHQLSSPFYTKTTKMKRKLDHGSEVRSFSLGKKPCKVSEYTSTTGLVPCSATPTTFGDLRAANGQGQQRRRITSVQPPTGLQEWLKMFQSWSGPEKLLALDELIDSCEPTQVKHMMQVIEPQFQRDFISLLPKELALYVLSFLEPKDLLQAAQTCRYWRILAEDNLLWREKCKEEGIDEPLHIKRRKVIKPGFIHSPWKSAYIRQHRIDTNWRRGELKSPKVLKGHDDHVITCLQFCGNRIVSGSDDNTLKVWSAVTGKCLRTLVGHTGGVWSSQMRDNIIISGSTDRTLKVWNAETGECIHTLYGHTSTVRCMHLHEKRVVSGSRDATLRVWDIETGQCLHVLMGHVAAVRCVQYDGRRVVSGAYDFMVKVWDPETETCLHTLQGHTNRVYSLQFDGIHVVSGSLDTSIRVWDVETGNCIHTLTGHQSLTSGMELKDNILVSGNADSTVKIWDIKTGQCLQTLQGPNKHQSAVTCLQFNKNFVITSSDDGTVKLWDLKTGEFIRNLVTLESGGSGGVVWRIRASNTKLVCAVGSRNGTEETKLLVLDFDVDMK
MITF inh: inhibitors of human MITF | AlphaScreen MITF homodimerization, bead proximity signal | AID 1259374 | 650,000 compounds, 0.91% hits | inhibition, % at 2.6 µM; in the data active = inhibition above about 50%
GPR151 ag: activates the human receptor GPR151; Q8TDV0; PathHunter beta-arrestin GPR151 cells, luminescence; activation, % at 11.2 µM; 650,000 compounds, 1% hits; AID 1508602; in the data active = activation above about 4.9%
TEAD-YAP inh: TEAD-YAP interaction inhibition; HEK-TIYL cells, TEAD-Gal4/YAP UAS-luciferase luminescence; inhibition, % at 9.12 µM; 640,000 compounds, 1.4% hits; in the data active = inhibition above about 32%
MITF inh conf: confirmation of human MITF inhibitors; shares compounds with MITF inh; AlphaScreen MITF homodimerization, biotin/His-MITF beads; inhibition, % at 2.6 µM; 4,700 compounds, 16% hits;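 active = inhibition above a cutoff derived from the DMSO control wells, cut at about 28% in these data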;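 note: inhibitors lower the bead chemiluminescence by keeping MITF from dimerizing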
AlphaScreen DR: counter-screen: compounds optically interfering with AlphaScreen; shares compounds with MITF inh; AlphaScreen optical interference counterscreen, cell-free; IC50, µM; 480 compounds, 6% hits; call rule not given here
AlphaScreen intf2: optically interferes with AlphaScreen signal. inhibition, % at 2.6 µM. 4,700 compounds, 7.6% hits. LysRS AlphaScreen counterscreen, signal interference, triplicate. shares compounds with MITF inh. AID 1259376;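 active = inhibition above a cutoff derived from the DMSO control wells, cut at about 30% in these data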
A number is an active result; i = inactive; nt = no result shown; ! = not active in a repeat.

SMILES	FBW7 activator	MITF inh	GPR151 ag	TEAD-YAP inh	MITF inh conf	AlphaScreen intf2	others
N#CC1=C(N)Oc2c([nH]c(=O)[nH]c2=O)C1c1cccc([N+](=O)[O-])c1 (configuration not stated)	i	i	i	i	nt	nt
COCCNc1ccnc2c(-c3ccc(C(=O)NC4CC4)cc3)cnn12	i	i	i	i	nt	nt
CSc1ccccc1NC(=O)c1cnn2c(C(F)(F)F)cc(-c3cccs3)nc12	i	75	i	i	i	i
O=[N+]([O-])c1ccccc1OCCCOc1ccccc1[N+](=O)[O-]	i	i	i	i	nt	nt
COc1ccc(S(=O)(=O)Nc2ccc3ccccc3c2)cc1I	i	i	i	i	nt	nt
CC(C)CCNC(=O)C(=O)NCC1OCCCN1S(=O)(=O)c1ccc(F)cc1 (configuration not stated)	i	66.7	i	i	i	i
COc1cc(NC(=O)c2ccc3nc(Nc4ccc(-n5ccnc5)cc4)sc3c2)cc(OC)c1OC	i	57	i	i	i	i
O=CN1CCN(C(=O)COc2ccc(Br)cc2Cl)CC1	i	70.5	i	i	i	i
CC1=CC(C)(C)N(C(=O)CNCCCN2CCOCC2)c2cc(C)ccc21	i	56	i	i	i	i
COCCCNCCOc1ccc2ccccc2c1Br	i	58.5	i	i	i	i
CC1CCCN(C2CCN(Cc3ccc(Cl)cc3)CC2)C1 (configuration not stated)	i	56.3	i	i	i	i
O=C(NC1CCS(=O)(=O)C1)c1ccccc1Br (configuration not stated)	i	51	i	i	i	i
Cc1ccc(OCCN2CCC(C)CC2)c([N+](=O)[O-])c1	i	64	i	i	i	i
O=C1CCCCC1CNc1cccc(C(F)(F)F)c1 (configuration not stated)	i	74.2	i	i	i	i
C/C(=C\c1ccccc1)CN1CCOc2ccc(C(C)(O)CN(C)C)cc2C1 (configuration not stated)	i	i	i	i	nt	nt
O=[N+]([O-])c1ccc(CN2CCN(C/C=C/c3ccccc3)CC2)o1	i	65	i	i	i	i
O=S(=O)(c1ccc(Nc2nccc(-c3cncc(N4CCOCC4)c3)n2)cc1)N1CCOCC1	i	i	i	i	nt	nt
Cn1c(-c2cccc([N+](=O)[O-])c2)n[nH]c1=S	i	i	i	i	nt	nt
CCn1c(SCC(=O)Nc2ccc(Cl)cc2)nnc1-c1ccc(NC(C)=O)cc1	i	i	i	i	nt	nt
CCOC(=O)c1c(-c2ccc(OC)c(OC)c2)csc1NC(=O)CCN1CCN(C)CC1	i	81	i	i	i	i
Cc1ccc(C(=O)OCc2cn3ccccc3n2)cc1	i	51.1	i	i	i	i
COc1cc(C(=O)N2CCN(Cc3ccc(C(F)(F)F)cc3)CC2)cc(OC)c1OC	i	i	i	i	nt	nt
c1coc(CNCCOc2ccc3ccccc3c2)c1	i	87	i	i	i	i
Cc1ccc2c(CNCc3ccccc3C)c(C(=O)O)n(Cc3ccccc3)c2c1	i	i	i	i	nt	nt
CCOc1ccc(CN2CCN(Cc3cccc(OC)c3OC)CC2)cc1	i	78.7	i	i	i	i
SMILES	FBW7 activator	MITF inh	GPR151 ag	TEAD-YAP inh	MITF inh conf	AlphaScreen intf2	others
CN(C)CC(C)(C)CNC(=O)C1CCN(Cc2ccccc2Cl)CC1	i	63	i	i	i	i
CC(=O)c1ccc(NC(=O)CSc2nnc3[nH]c(=O)c(C)c(C)n23)cc1	i	56	i	i	i	i
CCCOc1ccc(C2CC(=O)Nc3cc4c(cc32)OCO4)cc1 (configuration not stated)	i	i	i	i	nt	nt
CC1=CC(=O)C(C(C)C)=CC1=O	i	i	i	i	nt	nt
O=C1CSc2ccc(S(=O)(=O)N3CCCC3)cc2N1	i	116	i	i	i	i
Cc1cccc(CCNc2c(-c3ccccc3)c(=O)c2=O)c1	i	i	i	i	nt	nt
O=C(CCN1C(=O)C2CCCCC2C1=O)OCC(=O)N1CCc2ccccc21 (configuration not stated)	i	i	i	i	nt	nt
CCOc1ccccc1OCCN1CCCC1	i	74.9	i	i	i	i
O=C(C1CCN(Cc2nc3ccccc3[nH]2)CC1)N1CCc2ccccc2C1	i	62	i	i	i	i
COc1ccc(C(C)=O)cc1CSc1nc2ccccc2c(=O)n1Cc1cccs1	i	i	i	i	nt	nt
Cc1ccc(C)c(S(=O)(=O)N2CCN3C(=O)[C@@H](CO)NC(=O)[C@H]3C2)c1	i	i	i	i	nt	nt
O=C1C(C=NCc2ccncc2)=C(O)c2ccccc21	i	i	i	i	nt	nt
CCOC(=O)C1=C(C)NC2=C(C(=O)CC(C)(C)C2)C1c1cccc(OC)c1OC (configuration not stated)	i	i	i	i	nt	nt
COc1ccc(-c2nnc3n2N=C(c2cccc(OC)c2)CS3)cc1	i	i	i	i	nt	nt
c1ccc(-c2nc(NCCCN3CCOCC3)cc(-c3ccncc3)n2)cc1	i	i	i	i	nt	nt
CCN1CCN(C(c2ccccc2F)c2nnnn2CCOC)CC1 (configuration not stated)	i	i	i	i	nt	nt
CCOC(=O)c1c(NC(=O)CN(C)Cc2ccccc2)sc2c1CC(C)(C)NC2(C)C	i	65.4	i	i	i	i
O=C(CN1CCCCCC1)Nc1c2c(nc3c1CCC3)CCCC2	i	58	i	i	i	i
COC(=O)c1ccc(C2Nc3c(cccc3[N+](=O)[O-])C3C=CCC32)cc1 (configuration not stated)	i	i	i	i	nt	nt
CN(C)CCNC(=O)c1cc(-c2ccncc2)nc2ccc(Cl)cc12	i	i	i	i	nt	nt
O=C(NC1CC1)c1ccc(-c2nc(NCCO)c3ncn(C4CCCCC4)c3n2)cc1	i	i	i	i	nt	nt
Cc1ccc(N(CC(O)Cn2c3ccccc3c3ccccc32)S(=O)(=O)c2ccc(C)cc2)cc1 (configuration not stated)	i	i	i	i	nt	nt
COCCn1nnnc1CN1CCSCC1	i	55.8	i	i	i	i
COc1ccc(-n2nc([N+](=O)[O-])c(=Nc3ccc(Br)cc3F)n2O)cc1	i	i	i	i	nt	nt
OCCN1CCN(c2cc(-c3ccccc3F)nc(-c3ccccc3)n2)CC1	i	53	i	i	i	i
SMILES	FBW7 activator	MITF inh	GPR151 ag	TEAD-YAP inh	MITF inh conf	AlphaScreen intf2	others
CC(C(=O)N1CCCCC1)N(C)CC(=O)Nc1cccc(F)c1 (configuration not stated)	i	64.1	i	i	i	i
COCCn1c(/C=C/c2ccccc2)nc2ccccc21	i	i	i	i	nt	nt
CC(O)c1nc2ccccc2n1CC(=O)NC1CC1 (configuration not stated)	i	i	i	i	nt	nt
COc1ccc(Cc2nnc(N/N=C/c3c(CO)cnc(C)c3O)[nH]c2=O)cc1OC	i	111.5	i	i	107.3	99.9
CCN1CCN(c2ncnc3c2cnn3-c2ccc(Cl)cc2)CC1	i	i	i	i	nt	nt
CC(=O)N(CN1C(=O)C2C3c4ccccc4C(c4ccccc43)C2C1=O)c1ccccc1 (configuration not stated)	i	i	i	i	nt	nt
Cc1cc(NC(=O)COC(=O)CSc2ccc(C)c(C)c2)no1	i	i	i	i	nt	nt
CCC1CN(Cc2ccc(CO)o2)Cc2ccc(Cl)cc2O1 (configuration not stated)	i	i	i	i	nt	nt
